assay: GAPDH versus PEG-3 reporter suppression – cell-based, luminescence, counter-screen for PEG-3 promoter inhibitor project, SAR follow-up (AID 651551); details: HeLa PEG-Prom / GAPDH luciferase reporter, 6 or 24 h, run 1, 6 h; at 99 µM (top of the series)

Row | SMILES | inhibition % (higher = more inhibition) [%]
1 | Cc1cc(NC(=O)c2ccccc2)n(-c2nc3ccccc3[nH]2)n1 | 21.2
2 | CCn1cc(C(=O)NCc2ccco2)c(=O)c2cc(S(=O)(=O)N3CCCC3)ccc21 | 37.8
3 | O=C(Nc1nc2ccccc2s1)c1nn(-c2ccccc2)c(=O)c2ccccc12 | 27
4 | Cc1cc(NC(=O)c2ccccc2C(F)(F)F)n(-c2nc3ccccc3[nH]2)n1 | 89.3
5 | Cc1nc(NC(=O)c2ccccc2)sc1-c1csc(Nc2ccccc2)n1 | 81.9
6 | Cc1ccc(Cl)cc1Nc1nc(-c2sc(NC(=O)c3ccco3)nc2C)cs1 | 35.5

— PubChem BioAssay AID651551 (Sanford-Burnham Center for Chemical Genomics, 2012)
